Bioassay records: PubChem BioAssay, National Center for Advancing Translational Sciences (NCATS)
The full list was thinned out, with hits kept by preference.
RE007 growth inh: less growth of the S. pombe RE007 Vpr strain. S. pombe RE007 Vpr strain, BacTiter-Glo ATP luminescence, 24 h. Potency, µM (doses to about 92.2 µM), inactives show top-dose activity change, negative = less growth, most hits filed as inhibitors. 360,000 compounds, 0.21% hits. AID 651644; active means well fitted falling curve with a large enough effect; inconclusive means small, poorly fitted or top-dose-only effect; inactive means no such curve, though single readings can be large or run the other way; further: potency means the concentration at half of the fitted maximal effect; on the % scale 0 is the no-effect control and ±100 the full control effect; nearly all actives have a fitted effect of over 50% in size
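Fission yeast strain RE007, carrying one chromosomally integrated HIV-1 vpr copy, was seeded at OD 0.01 in PMG+AL medium with 23 nL pinned compound. After 24 h at 30 °C and 99% humidity, viability was read by BacTiter-Glo luminescence.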
Tb PYK inh: T. brucei pyruvate kinase inhibition; Q57TT1; TbPYK enzyme, Kinase-Glo Plus ATP luminescence, 45 min; Potency, µM (highest dose often 76.8 µM), without a hit: at the top dose activity, negative = inhibition, usual class: inhibitors; 410,000 compounds, 0.12% hits; further: potency means the concentration at half of the fitted maximal effect; on the % scale 0 is the no-effect control and ±100 the full control effect; nearly all actives have a fitted effect of over 50% in size
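Enzyme and substrate buffer are dispensed first and compound is pin-transferred. ADP at 130 uM final then starts the reaction, which runs 45 min at room temperature. Detection reagent is added for 10 min before luminescence is imaged.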
FBPA Giardia inh: inhibitors of Giardia lamblia fructose-1,6-bisphosphate aldolase. A8B2U2. purified Giardia FBPA. Potency, µM (highest dose often 59.6 µM), for inactives: top-dose activity, negative = inhibition, most hits filed as inhibitors. 290,000 compounds, 0.71% hits; further: potency means the concentration at half of the fitted maximal effect; on the % scale 0 is the no-effect control and ±100 the full control effect; nearly all actives have a fitted effect of over 55% in size
Target sequence (A8B2U2 whole entry, looked up): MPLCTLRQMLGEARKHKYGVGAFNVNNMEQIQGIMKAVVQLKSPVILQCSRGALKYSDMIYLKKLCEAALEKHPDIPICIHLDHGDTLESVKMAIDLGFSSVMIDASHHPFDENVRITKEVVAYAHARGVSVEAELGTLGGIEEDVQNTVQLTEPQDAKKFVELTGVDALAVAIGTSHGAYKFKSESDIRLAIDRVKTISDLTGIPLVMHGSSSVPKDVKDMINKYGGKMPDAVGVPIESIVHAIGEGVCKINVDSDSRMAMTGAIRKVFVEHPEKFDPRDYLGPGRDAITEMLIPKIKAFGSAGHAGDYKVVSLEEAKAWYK
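40 nM FBPA preincubated 10 min at RT with compound (up to 57.5 uM final), then substrate plus GAPDH/TPI/NAD/arsenate coupling and diaphorase/resazurin added. Fluorescence read after 20 min at RT, 525/598 nm.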
Cycloheximide cs: counter-screen hit for Shiga toxin inhibitors, cycloheximide. cell reporter, cycloheximide protein synthesis inhibition counterscreen. max response, %. 300,000 compounds, 12% hits. AID 2314; in the data active means max response mostly above about 13%, no sharp cut-off; inactive means mostly below about 14%; further: read at 38.3 µM for the half of the compounds with a filed dose; 0% is about no effect
LmPK inhibitor: inhibitors of Leishmania mexicana pyruvate kinase. 290,000 compounds, 0.37% hits. Potency, µM (highest dose often 57.5 µM), inactives show top-dose activity change, negative = inhibition, most hits filed as inhibitors. purified LmPK, Kinase-Glo ATP luminescence, 1 h; further: potency means the concentration at half of the fitted maximal effect; on the % scale 0 is the no-effect control and ±100 the full control effect
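ATP generated from ADP (0.1 mM) and PEP (0.5 mM) by 0.1 nM LmPK over 1 h at room temperature (pH 7.2 imidazole buffer) was detected by coupled luciferase luminescence. Values were normalized to uninhibited and no-enzyme wells.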
Shiga toxin inh: inhibitors of Shiga toxin in Vero cells; Vero cells, Shiga toxin protein synthesis inhibition reporter; inhibition, % at 38.7 µM; 290,000 compounds, 9.2% hits; AID 2315; in the data active means inhibition mostly above about 28%, no sharp cut-off; inactive means mostly below about 43%; further: 0% is about no effect
* hit, by the source's call; ? = inconclusive; . = not tested or not shown; ! = a repeat was not active. Unless noted, the call rests on the fitted dose curve; in most records, active means well fitted curve in the direction sought with a large enough effect; inconclusive means small, poorly fitted or top-dose-only effect, or another doubt; inactive means no such curve, though single readings can be large; an effect the other way counts as inactive or inconclusive.

SMILES | RE007 growth inh | Tb PYK inh | FBPA Giardia inh | Cycloheximide cs | LmPK inhibitor | Shiga toxin inh
CC(C)c1ccc(-c2csc3nc[nH]c(=O)c23)cc1 | 2.0% | -5.5% | -5.4% | 24.3* | 13.5% | .
CC(C)(C)n1nc2c(c1NC(=O)c1cccc(Cl)c1)CS(=O)(=O)C2 | 8.3% | 0.4% | -2.5% | 4.2 | -1.2% | 8.8
O=C(c1ccc(F)cc1F)N1CCC(c2nc(-c3ccc(S(=O)(=O)N4CCCC4)cc3)no2)CC1 | . | 3.0% | . | . | . | .
Cc1ccc(OCCn2cc(C=O)c3ccccc32)cc1 | 9.0% | 6.8% | 1.1% | 2.1 | 6.9% | 12.4
CCOC(=O)c1[nH]c(C)c(CCC(=O)Nc2ccccc2C(=O)OC)c1C | . | -8.5% | . | . | . | .
Cc1cc(C)nc(Nc2n[nH]c(-c3ccc(C(C)(C)C)cc3)n2)n1 | 0.7% | -14.2% | 6.9% | -1.8 | 3.1% | -4.8
c1ccc(CNc2cc(-c3ccoc3)ncn2)cc1 | . | . | -23.1% | . | . | .
CCCCc1ccc(NC(=O)c2cnccn2)cc1 | 5.2% | 6.8% | 0.9% | 37.0* | -29.5% | 61.0*
O=C(NNc1nc2ccccc2s1)C1CC1 | -1.6% | 0.8% | 0.2% | 15.2 | 0.1% | 28.4
O=C(Nc1nc(-c2ccccc2)cs1)c1ccc(=O)[nH]c1 | -7.6% | -0.8% | -6.5% | 24.0* | 3.3% | 67.3*
O=C(CSc1nnnn1-c1ccc2c(c1)OCCO2)Nc1nc2c(s1)CCCC2 | -5.0% | -7.2% | 16.2% | 1.4 | 7.9% | 19.6
NCCS | 0.0% | -1.3% | 15.8µM*! | -2.2 | 0.8% | -14.4
C/C(=N\NC(=O)c1cccc(N/N=C(\C)c2ccccc2)c1)c1ccccc1 | -11.3% | -4.5% | -2.0% | 71.8* | -11.7% | 144.5*
